Assay results from PubChem BioAssay (Tox21).
Inconclusive results are not listed. Entries that show only a call come without a potency. Values without a mark were called inactive. The source made the active and inactive calls. Unless noted, the call rests on the fitted dose curve; in most records, active means well fitted curve in the direction sought with a large enough effect in the repeat runs; inconclusive means weak or mixed curves; inactive means no such curve, though single readings can be large; an effect the other way counts as inactive or inconclusive.

How the values were obtained:
[1] = molecular target: Luciferin 4-monooxygenase (Photinus pyralis) (UniProt P08659); assay: qHTS assay to identify small molecule inhibitors of firefly luciferase (AID 1224835); further: nearly all actives have a fitted effect of over 25% in size; further: potency means the concentration at half of the fitted maximal effect
Procedure, shortened: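 Biochemical qHTS: compounds run as interplate titrations against purified firefly enzyme, with D-luciferin and ATP each at its KM concentration. Light output recorded by CCD imaging.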

[2] = qHTS assay to identify small molecule agonists of the constitutive androstane receptor (CAR) signaling pathway - cell viability counter screen (AID 1224836); further: series mostly up to about 92 µM; nearly all actives have a fitted effect of over 45% in size
Procedure, shortened: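 23 h treatment, 37 C, 5% CO2. Cell line: HepG2 stably expressing hCAR with a CYP2B6-2.2kb construct. Co-treatment: PK11195, 0.75 uM final. Read-out: CellTiter-Fluor fluorescence intensity.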

[3] = qHTS assay to identify small molecule antagonists of the constitutive androstane receptor (CAR) signaling pathway - cell viability counter screen (AID 1224837); further: series mostly up to about 92 µM; nearly all actives have a fitted effect of over 45% in size
Procedure, shortened: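 HepG2-CYP2B6-hCAR cells, 2500/well, 4 hr pre-incubation; compound titration, 15 conc.; CITCO 50 nM final; 23 hr, 37 C/5% CO2; CellTiter-Fluor, fluorescence intensity.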

[4] = molecular target: Nuclear receptor subfamily 1 group I member 3 (Homo sapiens) (UniProt Q14994); assay: qHTS assay to identify small molecule antagonists of the constitutive androstane receptor (CAR) signaling pathway (AID 1224838);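 further: HepG2 cells stably expressing hCAR with CYP2B6 luciferase reporter stimulated by CITCO; nearly all actives have a fitted effect of over 40% in size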; further: potency means the concentration at half of the fitted maximal effect
Procedure, shortened: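 HepG2-CYP2B6-hCAR cells; 4 h pre-incubation; cpd (15 conc) + CITCO 50 nM final; 24 h, 37 C/5% CO2; ONE-Glo, luminescence.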

[5] = molecular target: Nuclear receptor subfamily 1 group I member 3 (Homo sapiens) (UniProt Q14994); assay: qHTS assay to identify small molecule agonists of the constitutive androstane receptor (CAR) signaling pathway (AID 1224839); further: nearly all actives have a fitted effect of over 15% in size; further: potency means the concentration at half of the fitted maximal effect
Procedure, shortened: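 Compounds tested at 15 concentrations on HepG2 cells stably harbouring hCAR and CYP2B6-2.2kb reporter constructs, co-treated with PK11195 (0.75 uM final), 24 h at 37 C; luminescent reporter signal quantified.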

[6] = qHTS assay to identify small molecule antagonists of the estrogen related receptor signaling pathway with the pleiotropic PPARgamma coactivator (PGC) from Tox21 10K library - cell viability counter screen (AID 1224840; active means well fitted cell-killing curve with a large enough effect in the repeat runs, not every such curve was filed as active; further: nearly all actives have a fitted effect of over 40% in size)
Procedure, shortened: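 PGC/ERR cells, 2,000/well; 6 h pre-incubation 37 C/5% CO2; cpd in DMSO via pin tool; 17.5 h 37 C; CellTiter-Fluor, 30 min; fluorescence.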

[7] = qHTS assay to identify small molecule antagonists of the estrogen related receptor signaling pathway with the pleiotropic PPARgamma coactivator (PGC) from Tox21 10K library (AID 1224841; call rule not given here; further: series mostly up to about 92 µM; actives are mostly falling curves and most rising ones were filed inactive; nearly all actives have a fitted effect of over 50% in size)
Procedure, shortened: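 PGC/ERR cell line, 2,000 cells/well; 6 h pre-incubation 37 C/5% CO2; compounds (DMSO) pinned in; 18 h, 37 C; One-Glo, 30 min RT; luminescence.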

[8] = qHTS assay to identify small molecule agonists of the estrogen related receptor signaling pathway with the pleiotropic PPARgamma coactivator (PGC) from Tox21 10K library (AID 1224842); further: nearly all actives have a fitted effect of over 15% in size
Procedure, shortened: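 PGC/ERR reporter cell line, 2,000 cells per well, incubated 6 h at 37 C before 23 nL compound in DMSO was added. After 18 h at 37 C, One-Glo luminescence read following 30 min at room temperature.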

[9] = molecular target: Thyrotropin receptor (Homo sapiens) (UniProt P16473); assay: qHTS assay to identify small molecule agonists of the thyroid stimulating hormone receptor (TSHR) signaling pathway (AID 1224843; calls by dose curve; further: nearly all actives have a fitted effect of over 45% in size)
Procedure, shortened: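 TSHR-HEK293 cells in agonist mode, 30 min room-temperature step, then cAMP measured by competitive HTRF (cAMP-d2 with anti-cAMP cryptate) after 1 h at room temperature. Tested at 15 concentrations in triplicate.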

[10] = qHTS assay to identify small molecule agonists of the hypoxia (HIF-1) signaling pathway - cell viability counter screen (AID 1224844; calls by dose curve; further: nearly all actives have a fitted effect of over 50% in size)
Procedure, shortened: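 ME-180 HRE-bla cells, 2,000/well, 0.5% dialyzed FBS; 5 hr settle, 17 hr compound at 37C/5% CO2; CCF4-AM reporter read first, then CellTiter-Glo luminescence after 30 min RT.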

Thyrotropin receptor (Homo sapiens), sequence (P16473 whole entry, looked up): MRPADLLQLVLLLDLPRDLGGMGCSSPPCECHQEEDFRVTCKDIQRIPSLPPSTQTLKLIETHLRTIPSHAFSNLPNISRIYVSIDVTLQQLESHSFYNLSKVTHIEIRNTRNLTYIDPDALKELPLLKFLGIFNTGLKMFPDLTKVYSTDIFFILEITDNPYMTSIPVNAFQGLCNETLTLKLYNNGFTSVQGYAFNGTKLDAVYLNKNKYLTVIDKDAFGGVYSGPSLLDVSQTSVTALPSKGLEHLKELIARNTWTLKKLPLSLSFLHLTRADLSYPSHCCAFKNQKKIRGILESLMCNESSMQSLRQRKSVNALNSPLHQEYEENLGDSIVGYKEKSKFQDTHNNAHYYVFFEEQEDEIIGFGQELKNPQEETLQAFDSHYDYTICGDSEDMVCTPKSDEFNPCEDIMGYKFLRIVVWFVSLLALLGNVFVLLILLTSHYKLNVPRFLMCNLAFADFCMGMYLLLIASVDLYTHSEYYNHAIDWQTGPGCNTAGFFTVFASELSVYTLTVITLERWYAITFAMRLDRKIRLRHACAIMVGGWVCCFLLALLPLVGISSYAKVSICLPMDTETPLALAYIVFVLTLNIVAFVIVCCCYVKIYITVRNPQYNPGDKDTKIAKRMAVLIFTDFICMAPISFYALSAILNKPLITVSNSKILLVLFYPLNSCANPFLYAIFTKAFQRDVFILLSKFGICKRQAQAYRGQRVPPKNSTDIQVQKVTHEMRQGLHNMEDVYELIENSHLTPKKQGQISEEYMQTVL
Nuclear receptor subfamily 1 group I member 3 (Homo sapiens), sequence (Q14994 whole entry, looked up): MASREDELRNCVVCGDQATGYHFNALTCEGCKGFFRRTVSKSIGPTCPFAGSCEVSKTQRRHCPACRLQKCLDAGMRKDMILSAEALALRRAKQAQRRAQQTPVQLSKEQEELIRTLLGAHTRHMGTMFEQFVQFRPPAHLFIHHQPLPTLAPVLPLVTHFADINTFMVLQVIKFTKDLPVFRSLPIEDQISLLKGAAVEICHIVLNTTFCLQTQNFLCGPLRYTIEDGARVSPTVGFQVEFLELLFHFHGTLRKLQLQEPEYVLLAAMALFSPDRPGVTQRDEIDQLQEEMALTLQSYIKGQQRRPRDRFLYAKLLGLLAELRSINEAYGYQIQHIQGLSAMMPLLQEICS
Luciferin 4-monooxygenase (Photinus pyralis), sequence (P08659 whole entry, looked up): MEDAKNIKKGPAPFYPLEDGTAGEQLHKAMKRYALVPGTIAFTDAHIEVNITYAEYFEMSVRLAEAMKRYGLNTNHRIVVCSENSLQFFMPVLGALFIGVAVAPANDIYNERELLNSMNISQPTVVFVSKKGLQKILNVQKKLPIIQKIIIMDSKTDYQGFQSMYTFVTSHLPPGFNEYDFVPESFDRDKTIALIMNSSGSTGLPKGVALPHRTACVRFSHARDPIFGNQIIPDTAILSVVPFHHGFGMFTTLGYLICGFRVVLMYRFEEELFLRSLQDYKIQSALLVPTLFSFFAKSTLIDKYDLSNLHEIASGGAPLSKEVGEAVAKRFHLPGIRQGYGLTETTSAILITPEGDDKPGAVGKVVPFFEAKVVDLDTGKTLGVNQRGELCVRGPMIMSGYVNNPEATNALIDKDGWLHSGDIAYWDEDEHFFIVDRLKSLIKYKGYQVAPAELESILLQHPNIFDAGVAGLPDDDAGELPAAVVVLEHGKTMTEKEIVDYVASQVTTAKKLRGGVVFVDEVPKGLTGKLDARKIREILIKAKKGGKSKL

In the case of `C[C@]12CC[C@H]3[C@@H](CCC4=CC(=O)CC[C@@H]43)[C@@H]1CC[C@@H]2OC(=O)CCc1ccccc1`, the Potency [1] is reported as “inactive”, the Potency [2] is reported as “inactive” and the Potency [3] is reported as “inactive”. The Potency [4] was “inactive”, the Potency [5] was “inactive” and the Potency [6] was “inactive”. The Potency [7] was “inactive”, the Potency [8] was “inactive” and the Potency [9] was “inactive”. For the same compound, the Potency [10] was “inactive”.
In the case of `Nc1cc(Cl)cc(C(=O)O)c1Cl`, the Potency [1] is reported as “inactive”, the Potency [2] is reported as “inactive” and the Potency [3] is reported as “inactive”. For the same compound, the Potency [4] was “inactive”, the Potency [5] was “inactive” and the Potency [6] was “inactive”. For the same compound, the Potency [7] was “inactive”, the Potency [8] was “inactive” and the Potency [10] was “inactive”.
For `CCCCC#N`, the Potency [1] was “inactive”, the Potency [2] was “inactive” and the Potency [3] was “inactive”. The Potency [4] was “inactive”, the Potency [5] was “inactive” and the Potency [6] was “inactive”. For the same compound, the Potency [9] was “inactive” and the Potency [10] was “inactive”.
In the case of `CCC(C)Cl` (centres undefined), the Potency [1] is reported as “inactive”, the Potency [2] is reported as “inactive” and the Potency [3] is reported as “inactive”. For the same compound, the Potency [4] was “inactive”, the Potency [5] was “inactive” and the Potency [6] was “inactive”. For the same compound, the Potency [9] was “inactive” and the Potency [10] was “inactive”.
With `CCCC(C)(COC(N)=O)COC(=O)NC(C)C` (centres undefined) the Potency [1] was “inactive”, the Potency [2] was “inactive” and the Potency [3] was “inactive”. The Potency [4] was “inactive”, the Potency [5] was “inactive” and the Potency [6] was “inactive”. For the same compound, the Potency [7] was “inactive”, the Potency [8] was “inactive” and the Potency [9] was “inactive”. The Potency [10] was “inactive”.
In the case of `CCNC(=O)NC(=O)/C(C#N)=N/OC`, the Potency [1] is reported as “inactive”, the Potency [2] is reported as “inactive” and the Potency [3] is reported as “inactive”. For the same compound, the Potency [4] was “inactive”, the Potency [5] was “inactive” and the Potency [6] was “inactive”. For the same compound, the Potency [7] was “inactive”, the Potency [8] was “inactive” and the Potency [9] was “inactive”. The Potency [10] was “inactive”.
With `CC(C)(C)NCC(O)c1ccccc1Cl` (centres undefined) the Potency [1] was “inactive”, the Potency [2] was “inactive” and the Potency [3] was “inactive”. The Potency [4] was “inactive”, the Potency [5] was “inactive” and the Potency [6] was “inactive”. For the same compound, the Potency [7] was “inactive”, the Potency [8] was “inactive” and the Potency [9] was “inactive”. For the same compound, the Potency [10] was “inactive”.
For `C=C(Cl)Cl`, the Potency [1] was “inactive”, the Potency [2] was “inactive” and the Potency [3] was “inactive”. For the same compound, the Potency [4] was “inactive”, the Potency [5] was “inactive” and the Potency [6] was “inactive”. For the same compound, the Potency [7] was “inactive”, the Potency [8] was “inactive” and the Potency [9] was “inactive”. The Potency [10] was “inactive”.
With `O=C(Cl)OCCOCCOC(=O)Cl` the Potency [1] was “inactive”, the Potency [2] was “inactive” and the Potency [3] was “inactive”. The Potency [4] was 30.6 µM (active), the Potency [5] was “inactive” and the Potency [6] was “inactive”. The Potency [7] was “inactive”, the Potency [8] was “inactive” and the Potency [9] was “inactive”. For the same compound, the Potency [10] was “inactive”.
In the case of `CC(C)(C)OOC(C)(C)CCC(C)(C)OOC(C)(C)C`, the Potency [1] is reported as “inactive”, the Potency [2] is reported as “inactive” and the Potency [3] is reported as “inactive”. The Potency [4] was “inactive”, the Potency [5] was “inactive” and the Potency [6] was “inactive”. For the same compound, the Potency [7] was “inactive”, the Potency [8] was “inactive” and the Potency [9] was “inactive”. The Potency [10] was “inactive”.
With `CC[N+]1(C)CCCC(OC(=O)C(O)(c2ccccc2)c2ccccc2)C1` (centres undefined) the Potency [1] was “inactive”, the Potency [2] was “inactive” and the Potency [3] was “inactive”. The Potency [4] was “inactive”, the Potency [5] was “inactive” and the Potency [6] was “inactive”. The Potency [8] was “inactive”, the Potency [9] was “inactive” and the Potency [10] was “inactive”.
For `CC(Oc1cc(Cl)c(Cl)cc1Cl)C(=O)O` (centres undefined), the Potency [1] was “inactive”, the Potency [2] was “inactive” and the Potency [3] was “inactive”. For the same compound, the Potency [4] was “inactive”, the Potency [5] was “inactive” and the Potency [6] was “inactive”. For the same compound, the Potency [9] was “inactive” and the Potency [10] was “inactive”.
In the case of `CC1(C)CC(=O)CC(C)(C)N1[O]`, the Potency [1] is reported as “inactive”, the Potency [2] is reported as “inactive” and the Potency [3] is reported as “inactive”. The Potency [4] was “inactive”, the Potency [5] was “inactive” and the Potency [6] was “inactive”. The Potency [7] was “inactive”, the Potency [8] was “inactive” and the Potency [9] was “inactive”. For the same compound, the Potency [10] was “inactive”.
For `CCOP(=S)(OCC)SCSc1cc(Cl)ccc1Cl`, the Potency [1] was “inactive”, the Potency [2] was “inactive” and the Potency [3] was “inactive”. The Potency [4] was “inactive”, the Potency [5] was “inactive” and the Potency [6] was “inactive”. The Potency [9] was “inactive” and the Potency [10] was “inactive”.
In the case of `CC(C)(C#N)C(C)(C)C#N`, the Potency [1] is reported as “inactive”, the Potency [2] is reported as “inactive” and the Potency [3] is reported as “inactive”. For the same compound, the Potency [4] was “inactive”, the Potency [5] was “inactive” and the Potency [6] was “inactive”. The Potency [7] was “inactive”, the Potency [8] was “inactive” and the Potency [10] was “inactive”.
For `N#CC1(N=NC2(C#N)CCCCC2)CCCCC1`, the Potency [1] was “inactive”, the Potency [2] was “inactive” and the Potency [3] was “inactive”. For the same compound, the Potency [4] was “inactive”, the Potency [5] was “inactive” and the Potency [6] was “inactive”. For the same compound, the Potency [7] was “inactive”, the Potency [8] was “inactive” and the Potency [10] was “inactive”.
For `FC(F)OC(F)(F)C(F)Cl` (centres undefined), the Potency [1] was “inactive”, the Potency [2] was “inactive” and the Potency [3] was “inactive”. The Potency [4] was “inactive”, the Potency [5] was “inactive” and the Potency [6] was “inactive”. For the same compound, the Potency [9] was “inactive” and the Potency [10] was “inactive”.
In the case of `O=C(O)c1ccc(=O)[nH]c1`, the Potency [1] is reported as “inactive”, the Potency [2] is reported as “inactive” and the Potency [3] is reported as “inactive”. For the same compound, the Potency [4] was “inactive”, the Potency [5] was “inactive” and the Potency [6] was “inactive”. The Potency [7] was “inactive”, the Potency [8] was “inactive” and the Potency [9] was “inactive”. The Potency [10] was “inactive”.
In the case of `O=CC=O`, the Potency [1] is reported as “inactive”, the Potency [2] is reported as “inactive” and the Potency [3] is reported as “inactive”. For the same compound, the Potency [4] was “inactive”, the Potency [5] was “inactive” and the Potency [6] was “inactive”. For the same compound, the Potency [9] was “inactive” and the Potency [10] was “inactive”.
With `CC(C)CCCCCCCOC(=O)c1ccccc1C(=O)OCCCCCCCC(C)C` the Potency [1] was “inactive”, the Potency [2] was “inactive” and the Potency [3] was “inactive”. For the same compound, the Potency [4] was “inactive”, the Potency [5] was “inactive” and the Potency [6] was “inactive”. For the same compound, the Potency [7] was “inactive”, the Potency [8] was “inactive” and the Potency [9] was “inactive”. The Potency [10] was “inactive”.
With `O=[N+]([O-])c1cc(Cl)c(Cl)cc1Cl` the Potency [1] was “inactive”, the Potency [2] was “inactive” and the Potency [3] was “inactive”. For the same compound, the Potency [4] was “inactive”, the Potency [5] was “inactive” and the Potency [6] was “inactive”. For the same compound, the Potency [7] was “inactive”, the Potency [8] was “inactive” and the Potency [10] was “inactive”.
In the case of `Nc1ccc2c(c1)Cc1ccccc1-2`, the Potency [1] is reported as 39.7 µM (active), the Potency [2] is reported as “inactive” and the Potency [3] is reported as “inactive”. The Potency [4] was “inactive”, the Potency [5] was 48.3 µM (active) and the Potency [6] was “inactive”. For the same compound, the Potency [7] was “inactive” and the Potency [10] was “inactive”.
In the case of `COc1ccc(C(O)(c2cncnc2)C2CC2)cc1` (centres undefined), the Potency [1] is reported as “inactive”, the Potency [2] is reported as “inactive” and the Potency [3] is reported as “inactive”. The Potency [4] was “inactive”, the Potency [5] was “inactive” and the Potency [6] was “inactive”. For the same compound, the Potency [7] was “inactive”, the Potency [8] was “inactive” and the Potency [9] was “inactive”. The Potency [10] was “inactive”.
In the case of `CCCCCCCCCCCCCCCl`, the Potency [1] is reported as “inactive”, the Potency [2] is reported as “inactive” and the Potency [3] is reported as “inactive”. The Potency [4] was “inactive”, the Potency [5] was “inactive” and the Potency [6] was “inactive”. The Potency [9] was “inactive” and the Potency [10] was “inactive”.
